Compound activity (PubChem)
hDAT+cocaine = modulates human dopamine transporter uptake under cocaine | LLC-PK1 hDAT cells, [14C]-dopamine uptake with cocaine IC80; actives deviate in either direction | B-score at 10 µM | hit rate 1.3% among 110,000 | AID 449768;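 active = Z score or B-score, a plate-position-corrected score, falls beyond the plate's 99.7% confidence bounds, in either direction; inactive = both scores lie inside the 99.7% bounds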;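 also: scored against the spread of the other compound wells on the same plate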
Target sequence (Q01959 whole entry, looked up): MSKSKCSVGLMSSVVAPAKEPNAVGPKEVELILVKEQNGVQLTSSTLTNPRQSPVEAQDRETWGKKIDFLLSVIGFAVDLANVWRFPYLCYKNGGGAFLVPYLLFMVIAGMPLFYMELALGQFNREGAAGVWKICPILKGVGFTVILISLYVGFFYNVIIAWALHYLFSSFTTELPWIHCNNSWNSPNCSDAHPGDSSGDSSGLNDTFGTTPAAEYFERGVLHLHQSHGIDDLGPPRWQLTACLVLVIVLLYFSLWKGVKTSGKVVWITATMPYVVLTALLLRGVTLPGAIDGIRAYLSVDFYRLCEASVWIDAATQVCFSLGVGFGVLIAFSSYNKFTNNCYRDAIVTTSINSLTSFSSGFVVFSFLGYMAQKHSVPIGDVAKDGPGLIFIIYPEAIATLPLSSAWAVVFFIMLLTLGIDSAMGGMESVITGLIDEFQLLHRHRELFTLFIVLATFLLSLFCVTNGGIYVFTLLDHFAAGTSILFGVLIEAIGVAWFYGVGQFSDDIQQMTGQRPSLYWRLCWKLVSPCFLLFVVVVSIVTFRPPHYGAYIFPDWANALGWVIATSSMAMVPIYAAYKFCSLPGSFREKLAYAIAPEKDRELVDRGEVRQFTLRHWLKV
bCat KO growth = beta-catenin-lacking colon tumor cell growth suppression; HCT116 beta-catenin knockout viability, CellTiter-Glo, 60 h; hits give low values; hit rate 1.5% among 140,000; viability, % at 10 µM;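 active = viability at or under a set limit, the compound median less 4 SD, cut at about 6% in these data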;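 also: 0% = Hyamine 1622 control at 20 µM and 100% = untreated cell control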
PTEN del growth = PTEN-deleted cell growth suppression. viability, % at 10 µM. HCT116 PTEN-null viability, CellTiter-Glo, 60 h; hits give low values. hit rate 1.2% among 140,000;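 active = viability at or below a set limit, 4 SD under the median of all tested compounds, cut at about 3.7% in these data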;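 also: PTEN knockout HCT116 line with beta catenin targeted HCT116 as companion control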
WT yeast gro inh = growth inhibition of WT yeast, mitochondrial fusion screen; hit rate 2.1% among 190,000; inhibition, % at 10 µM; mitochondrial fusion phenotypic screen, WT strain; AID 1362; in the data active = inhibition above about 58%; tested in S. cerevisiae
Starred values were filed as active, the others as inactive; nt = not tested or not shown. Only some compounds are listed: those with a hit (about 3.6% of all), similar ones and a draw of the others.

SMILES	hDAT+cocaine	bCat KO growth	PTEN del growth	WT yeast gro inh
Cc1cccc(CSC(Nc2ccc(F)cc2)=C(C#N)C#N)c1	nt	25	27	80*
CCOC(=O)C1CCN(C(=O)CN(c2ccc(Oc3ccccc3)cc2)S(C)(=O)=O)CC1	nt	nt	nt	-2
COc1ccc(C(C(=O)NC2CCCCC2)N(C(=O)CCl)c2ccc(C)cc2)cc1 (centres undefined)	nt	5.0*	2.2*	-5
CCNc1nc(SCCOc2ccc(C)cc2)nc(N(C)C)n1	0.022	74	66	11
COc1cccc(NC(=O)C(=O)N/N=C/c2cc(C)n(-c3ccc(Cl)c(Cl)c3)c2C)c1	-4.8*	48	52	29
CCN=c1scc(-c2ccco2)n1/N=C/c1ccc(OC)c(O)c1	-0.34	59	56	59*
O=S(=O)(Nc1cccc(-c2cn3cccnc3n2)c1)c1ccc(Cl)cc1	nt	83	98	3
CC(NC(=O)COc1ccccc1-c1ccccc1)c1ccccc1 (centres undefined)	nt	71	68	71*
Cc1cnc(NC(=O)c2nn(C)cc2[N+](=O)[O-])s1	nt	nt	nt	16
CCCC1=C(C(=O)OCC)C(c2ccc(NC(C)=O)cc2)NC(=O)N1 (centres undefined)	-0.33	93	92	61*
Cn1c(SCC(=O)Nc2cc(S(=O)(=O)N3CCOCC3)ccc2N2CCOCC2)nnc1-c1ccncc1	nt	nt	nt	10
CC(=O)N/C(=C/c1ccc2c(c1)OCO2)C(=O)NCc1ccccc1	nt	nt	nt	-5
CC(C)c1ccc(NC(=O)c2snc3ccc(Cl)cc23)cc1	nt	39	33	23
CCc1cc(CNC(=O)CC2C(=O)NCCN2Cc2cccc(OC)c2)on1 (centres undefined)	nt	nt	nt	7
CCN(CC)CCCNC(=O)c1cc(-c2ccc(Cl)c(Cl)c2)on1	1.9	2.0*	2.4*	6
c1ccc(-c2cc(-c3nnc4n3N=C(c3ccc5ccccc5c3)CS4)[nH]n2)cc1	-1.1	6	1.9*	5
CC1(C)Cc2c(sc3nc(SCC(=O)NCc4ccco4)n(-c4ccccc4)c(=O)c23)CS1	2.8*	91	71	3
CCOC(=O)c1c(C)nc2sccn12	-0.051	92	100	-34
Cc1cc(C)c(NC(=S)NCCCSC2CCCCC2)c(C)c1	nt	nt	nt	75*
O=C(NCCc1ccccc1)c1c(O)c2cccc3c2n(c1=O)CC3	0.06	88	94	3
CCN1/C(=C/c2ccc3cc(C)ccc3[n+]2CC)Sc2ccccc21	nt	1.2*	1.3*	67
Cc1nc2cc(C(=O)OCC(=O)NC3CCS(=O)(=O)C3)ccc2n1-c1ccccc1 (centres undefined)	-0.064	83	86	-11
O=CN1CCN(C(=O)c2ccc(-c3nc4ccccc4s3)s2)CC1	nt	nt	nt	3
CCOC(=O)N1CCC(NC(=O)c2cc(C(=O)NCc3ccc(F)cc3)ccc2CO)CC1	-0.017	92	89	8
Cc1cccc2sc(NNC(=O)C3COc4ccccc4O3)nc12 (centres undefined)	-0.13	1.2*	0.5*	-11
SMILES	hDAT+cocaine	bCat KO growth	PTEN del growth	WT yeast gro inh
NS(=O)(=O)c1ccc(NC(CNS(=O)(=O)c2ccccc2)c2ccccc2)cc1 (centres undefined)	nt	nt	nt	1
Cc1c(C(=O)Nc2ccc(OC(F)(F)F)cc2)sc2nc3n(c(=O)c12)CCC3	0.31	83	75	-11
Oc1ccc(/C=N/Nc2cc(N3CCOCC3)nc(N3CCOCC3)n2)cc1O	nt	3.0*	4	-1
Clc1cccc2c1Sc1ccccc1CC2N1CCNCC1 (centres undefined)	nt	1.0*	0.8*	84
O=C(Nc1ccon1)c1ccc(S(=O)(=O)N2CCOCC2)cc1	nt	nt	nt	3
Cc1ccc2nc(NCCCO)nc(-c3ccccc3)c2c1	3.1*	23	26	21
Cc1ccc(S(=O)(=O)Nc2ccc(C(OC(=O)c3ccccc3[N+](=O)[O-])(C(F)(F)F)C(F)(F)F)cc2)cc1	nt	63	42	86*
O=C(OC1CCN(c2ncc(C(F)(F)F)cc2Cl)CC1)c1cccc(C(F)(F)F)c1	-1.3	72	87	8
CCCc1[nH]n(-c2nc3ccccc3s2)c(=O)c1C=NCC(C)C	4.4*	100	92	10
O=C(Nc1ccc(N2CCN(C(=O)c3ccccc3)CC2)cc1)c1cc2ccccc2o1	-0.014	5.6*	17	12
COc1cccc(-c2noc(CCCC(=O)Nc3ccc(C(N)=O)cc3)n2)c1	nt	nt	nt	-12
Cc1cccc(/C=C/C(=O)c2cc(Br)ccc(=O)c2O)c1	-0.42	5.2*	8	3
COC(=O)C(C)N1CCC(=O)c2ccccc2S1(=O)=O (centres undefined)	-0.53	nt	nt	nt
COc1ccccc1CNC(=O)COC(=O)Cc1cccs1	nt	nt	nt	14
CCC(C)(C)NC(=O)C(c1ccc(OC)cc1)N(Cc1cccs1)C(=O)CCC(=O)Nc1cc(C)on1 (centres undefined)	2.1	71	69	-4
